# Test results from the supplement of paper PMC10849652.
# About 8,800 targets were measured; listed, in parts, are those with a hit and a random draw of the rest. About 0.5% of all pairs of compound and target were hits. A number with no mark means an inactive call.
# Compound: Cc1cc(Nc2cc(N3CCN(C)CC3)nc(Sc3ccc(NC(=O)C4CC4)cc3)n2)n[nH]1 [tozasertib]
# Test: log2 fold change, soluble protein after heating vs DMSO (PISA); higher = thermal stabilisation; K562 lysate, 10 uM; active = over 0.2 and 3.5 SD of the protein, either way, in both replicates (recomputed)
# How it was run: (§1)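 K562 pellets were dounce-homogenised in PBS pH 7.4 with 1 mM MgCl2, and the crude extract at 1 mg/mL protein was treated with 10 μM compound for 30 min. Aliquots were heated for 3 min across 48°C-58°C, pooled, and brought to 0.5% NP-40 at 4°C; soluble protein was the supernatant after 21,000xg for 90 min. Soluble protein was quantified by TMTpro 16plex LC-MS/MS with channel sums equalised, and reported as log2 fold change in thermal stability against DMSO controls, with values from duplicates.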
# Sequence of UniProt Q06210 (Q06210 whole entry, looked up): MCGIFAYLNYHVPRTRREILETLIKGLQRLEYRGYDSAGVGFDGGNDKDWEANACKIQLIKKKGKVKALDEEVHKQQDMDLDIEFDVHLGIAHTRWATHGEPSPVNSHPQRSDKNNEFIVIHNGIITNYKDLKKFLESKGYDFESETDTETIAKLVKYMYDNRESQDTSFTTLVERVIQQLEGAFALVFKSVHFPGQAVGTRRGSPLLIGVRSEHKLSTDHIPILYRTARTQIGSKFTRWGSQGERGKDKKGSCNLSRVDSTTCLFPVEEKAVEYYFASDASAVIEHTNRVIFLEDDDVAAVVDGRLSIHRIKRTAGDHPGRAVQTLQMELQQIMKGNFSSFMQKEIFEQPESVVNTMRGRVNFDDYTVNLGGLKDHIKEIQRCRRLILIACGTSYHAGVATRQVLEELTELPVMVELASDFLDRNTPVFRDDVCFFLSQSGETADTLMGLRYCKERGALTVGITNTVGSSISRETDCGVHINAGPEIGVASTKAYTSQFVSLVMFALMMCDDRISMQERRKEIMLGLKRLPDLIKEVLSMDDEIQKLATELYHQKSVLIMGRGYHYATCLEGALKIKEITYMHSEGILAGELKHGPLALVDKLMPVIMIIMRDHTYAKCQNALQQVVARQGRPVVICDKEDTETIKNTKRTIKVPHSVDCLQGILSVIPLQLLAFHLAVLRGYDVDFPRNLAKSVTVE
# Sequence of UniProt Q96RT1 (Q96RT1 whole entry, looked up): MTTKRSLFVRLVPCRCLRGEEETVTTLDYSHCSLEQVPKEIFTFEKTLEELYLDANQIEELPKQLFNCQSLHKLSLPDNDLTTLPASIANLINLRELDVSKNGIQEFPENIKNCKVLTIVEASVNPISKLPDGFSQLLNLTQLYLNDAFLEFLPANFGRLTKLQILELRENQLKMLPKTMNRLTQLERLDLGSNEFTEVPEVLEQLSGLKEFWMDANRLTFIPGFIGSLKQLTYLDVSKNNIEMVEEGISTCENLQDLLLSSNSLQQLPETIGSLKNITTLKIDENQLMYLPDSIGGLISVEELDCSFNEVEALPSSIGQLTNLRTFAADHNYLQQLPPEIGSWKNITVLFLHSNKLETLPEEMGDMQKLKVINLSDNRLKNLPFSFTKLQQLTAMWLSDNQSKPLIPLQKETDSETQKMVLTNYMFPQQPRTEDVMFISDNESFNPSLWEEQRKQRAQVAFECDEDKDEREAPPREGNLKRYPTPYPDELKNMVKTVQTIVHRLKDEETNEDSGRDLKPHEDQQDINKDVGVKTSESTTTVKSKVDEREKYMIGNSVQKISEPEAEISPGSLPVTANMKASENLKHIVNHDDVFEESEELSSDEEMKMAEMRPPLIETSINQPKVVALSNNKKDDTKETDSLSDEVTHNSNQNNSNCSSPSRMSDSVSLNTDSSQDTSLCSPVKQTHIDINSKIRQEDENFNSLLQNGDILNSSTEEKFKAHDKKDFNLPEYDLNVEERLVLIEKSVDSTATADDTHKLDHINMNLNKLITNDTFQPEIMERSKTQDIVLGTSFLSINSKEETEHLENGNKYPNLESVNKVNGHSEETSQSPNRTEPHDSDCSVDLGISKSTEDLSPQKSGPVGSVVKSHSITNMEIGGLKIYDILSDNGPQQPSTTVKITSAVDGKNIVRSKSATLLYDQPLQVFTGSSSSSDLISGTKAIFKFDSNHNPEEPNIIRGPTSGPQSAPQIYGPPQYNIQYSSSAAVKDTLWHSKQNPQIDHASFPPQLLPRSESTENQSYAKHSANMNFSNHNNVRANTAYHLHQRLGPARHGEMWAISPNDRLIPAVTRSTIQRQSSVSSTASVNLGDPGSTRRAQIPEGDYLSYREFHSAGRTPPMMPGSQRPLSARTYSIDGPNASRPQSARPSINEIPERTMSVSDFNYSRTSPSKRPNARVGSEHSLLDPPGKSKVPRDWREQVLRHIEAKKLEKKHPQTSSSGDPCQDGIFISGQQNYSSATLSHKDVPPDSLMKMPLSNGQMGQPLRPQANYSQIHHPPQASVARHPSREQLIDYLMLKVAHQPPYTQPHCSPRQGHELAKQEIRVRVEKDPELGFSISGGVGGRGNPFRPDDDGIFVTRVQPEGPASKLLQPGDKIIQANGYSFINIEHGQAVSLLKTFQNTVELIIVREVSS
# Sequence of UniProt P54852 (P54852 whole entry, looked up): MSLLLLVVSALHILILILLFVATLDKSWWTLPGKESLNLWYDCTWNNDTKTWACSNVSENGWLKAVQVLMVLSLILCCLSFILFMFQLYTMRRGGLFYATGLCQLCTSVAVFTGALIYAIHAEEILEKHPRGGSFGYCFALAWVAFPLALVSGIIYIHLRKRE
# Sequence of UniProt Q8WWZ3 (Q8WWZ3 whole entry, looked up): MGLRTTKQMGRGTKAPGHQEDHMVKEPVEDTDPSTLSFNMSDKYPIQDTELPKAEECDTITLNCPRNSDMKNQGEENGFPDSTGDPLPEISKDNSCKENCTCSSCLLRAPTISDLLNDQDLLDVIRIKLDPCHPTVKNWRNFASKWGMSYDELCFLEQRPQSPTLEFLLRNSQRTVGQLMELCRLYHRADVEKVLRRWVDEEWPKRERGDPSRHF
# Sequence of UniProt O43427 (O43427 whole entry, looked up): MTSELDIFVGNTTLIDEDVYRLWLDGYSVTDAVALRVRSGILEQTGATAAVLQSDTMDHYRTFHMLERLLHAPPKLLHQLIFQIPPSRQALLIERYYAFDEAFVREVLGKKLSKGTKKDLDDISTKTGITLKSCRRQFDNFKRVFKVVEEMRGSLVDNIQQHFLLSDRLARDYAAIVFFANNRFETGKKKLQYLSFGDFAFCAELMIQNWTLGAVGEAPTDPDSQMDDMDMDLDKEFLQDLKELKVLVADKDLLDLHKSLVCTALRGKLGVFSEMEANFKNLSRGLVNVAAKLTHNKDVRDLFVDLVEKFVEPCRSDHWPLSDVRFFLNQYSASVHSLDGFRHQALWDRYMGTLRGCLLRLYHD
# Sequence of UniProt Q9UK97 (Q9UK97 whole entry, looked up): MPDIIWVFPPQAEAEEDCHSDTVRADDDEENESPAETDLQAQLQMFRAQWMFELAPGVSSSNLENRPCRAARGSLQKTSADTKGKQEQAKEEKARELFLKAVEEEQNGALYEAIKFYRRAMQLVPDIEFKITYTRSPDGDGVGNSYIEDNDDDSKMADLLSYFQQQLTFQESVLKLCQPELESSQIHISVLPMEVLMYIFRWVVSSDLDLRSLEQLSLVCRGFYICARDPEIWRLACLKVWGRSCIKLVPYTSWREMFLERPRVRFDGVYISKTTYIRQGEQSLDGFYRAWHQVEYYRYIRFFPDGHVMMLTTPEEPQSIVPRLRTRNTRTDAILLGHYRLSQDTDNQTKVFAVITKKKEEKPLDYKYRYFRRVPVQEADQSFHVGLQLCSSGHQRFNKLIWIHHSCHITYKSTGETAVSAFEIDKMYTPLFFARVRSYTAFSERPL
# Sequence of UniProt A6NHQ2 (A6NHQ2 whole entry, looked up): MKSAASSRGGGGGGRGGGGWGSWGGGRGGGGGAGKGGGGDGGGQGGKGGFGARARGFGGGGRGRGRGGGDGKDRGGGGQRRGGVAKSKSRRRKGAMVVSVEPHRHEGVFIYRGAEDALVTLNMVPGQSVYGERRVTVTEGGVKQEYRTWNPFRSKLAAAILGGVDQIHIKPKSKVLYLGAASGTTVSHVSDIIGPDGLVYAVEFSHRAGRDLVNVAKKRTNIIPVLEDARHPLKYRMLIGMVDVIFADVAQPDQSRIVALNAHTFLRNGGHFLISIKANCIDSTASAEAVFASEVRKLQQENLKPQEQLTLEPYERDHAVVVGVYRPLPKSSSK
# Sequence of UniProt Q8N5C7 (Q8N5C7 whole entry, looked up): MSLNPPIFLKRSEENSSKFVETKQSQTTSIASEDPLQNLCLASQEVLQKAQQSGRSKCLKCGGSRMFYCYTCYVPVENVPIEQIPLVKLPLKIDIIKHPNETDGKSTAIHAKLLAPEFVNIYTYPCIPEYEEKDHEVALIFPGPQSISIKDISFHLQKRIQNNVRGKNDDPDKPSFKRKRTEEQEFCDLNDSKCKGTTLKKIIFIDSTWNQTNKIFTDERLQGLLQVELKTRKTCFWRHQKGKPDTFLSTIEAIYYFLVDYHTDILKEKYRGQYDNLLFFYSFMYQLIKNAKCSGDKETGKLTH
# Sequence of UniProt Q8N6R0 (Q8N6R0 whole entry, looked up): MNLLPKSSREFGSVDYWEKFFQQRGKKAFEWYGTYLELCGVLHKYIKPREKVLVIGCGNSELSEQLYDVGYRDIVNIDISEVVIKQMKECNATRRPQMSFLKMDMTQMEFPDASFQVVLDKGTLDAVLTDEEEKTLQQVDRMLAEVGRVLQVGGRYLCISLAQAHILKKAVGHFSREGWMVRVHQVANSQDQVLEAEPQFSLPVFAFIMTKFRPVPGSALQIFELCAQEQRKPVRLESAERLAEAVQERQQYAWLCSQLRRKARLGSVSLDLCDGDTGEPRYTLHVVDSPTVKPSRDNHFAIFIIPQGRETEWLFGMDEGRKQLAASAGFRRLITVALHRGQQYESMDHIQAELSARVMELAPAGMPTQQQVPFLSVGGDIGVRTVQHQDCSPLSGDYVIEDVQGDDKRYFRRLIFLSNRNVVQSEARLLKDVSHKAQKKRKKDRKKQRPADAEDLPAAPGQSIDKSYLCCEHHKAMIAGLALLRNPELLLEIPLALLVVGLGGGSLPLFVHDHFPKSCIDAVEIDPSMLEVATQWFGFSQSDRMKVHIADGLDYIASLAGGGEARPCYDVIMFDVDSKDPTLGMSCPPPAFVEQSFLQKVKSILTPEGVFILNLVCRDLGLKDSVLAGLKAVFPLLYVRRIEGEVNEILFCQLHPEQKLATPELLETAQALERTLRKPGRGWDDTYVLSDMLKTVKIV
# Sequence of UniProt P62942 (P62942 whole entry, looked up): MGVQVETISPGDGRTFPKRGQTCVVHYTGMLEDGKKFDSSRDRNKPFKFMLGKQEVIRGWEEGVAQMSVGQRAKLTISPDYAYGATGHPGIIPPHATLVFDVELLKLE
# Sequence of UniProt Q9NPA8 (Q9NPA8 whole entry, looked up): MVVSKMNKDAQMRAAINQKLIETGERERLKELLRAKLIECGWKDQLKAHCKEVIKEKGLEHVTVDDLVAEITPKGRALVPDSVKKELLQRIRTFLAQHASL
row,Target,log2 fold change
1,FARSA (UniProt Q9Y285),-0.063
2,FECH isoform 2 (UniProt P22830),0
3,EBP (UniProt Q15125),-0.016
4,EP300 (UniProt Q09472),0.065
5,EP400 isoform 5 (UniProt Q96L91),-0.041
6,ESRRA (UniProt P11474),0.088
7,DUS2 (UniProt Q9NX74),0.011
8,GCLM (UniProt P48507),-0.017
9,GGT7 (UniProt Q9UJ14),-0.03
10,EMP3 (UniProt P54852),-0.078
11,FANCI (UniProt Q9NVI1),0.002
12,FAM118B (UniProt Q9BPY3),-0.008
13,GFPT1 (UniProt Q06210),-0.013
14,FKBP1A (UniProt P62942),-0.037
15,EDARADD (UniProt Q8WWZ3),0.082
16,FIBP (UniProt O43427),0.05
17,EHD2 (UniProt Q9NZN4),-0.004
18,"FADS1, A0A0A0MR51",0.041

row,Target,log2 fold change
1,GALNT2 (UniProt Q10471),0.047
2,FASTKD5 (UniProt Q7L8L6),0.056
3,FBLL1 (UniProt A6NHQ2),0.047
4,DTWD1 (UniProt Q8N5C7),-0.075
5,GGA2 (UniProt Q9UJY4),0.007
6,FYB1 isoform 3 (UniProt O15117),0.052
7,DYRK1A (UniProt Q13627),0.03
8,DUS3L (UniProt Q96G46),0.009
9,ERI1 (UniProt Q8IV48),-0.015
10,FBXO9 (UniProt Q9UK97),0.041
11,ERBIN isoform 8 (UniProt Q96RT1),-0.013
12,ENY2 (UniProt Q9NPA8),0.019
13,EEF1AKNMT (UniProt Q8N6R0),-0.029
14,"EEF1A1, A0A087WVQ9",-0.08
15,ETHE1 (UniProt O95571),-0.06
16,FBXO22 (UniProt Q8NEZ5),0
17,FASTKD2 (UniProt Q9NYY8),-0.013
18,FBXO30 (UniProt Q8TB52),-0.021

# Compound: Cc1ccc(-n2nc(C(C)(C)C)cc2NC(=O)Nc2ccc(OCCN3CCOCC3)c3ccccc23)cc1 [doramapimod]
# Test: as above
# How it was run: as §1
row,Target,log2 fold change
1,FARSA (UniProt Q9Y285),0
2,FECH isoform 2 (UniProt P22830),-0.015
3,EBP (UniProt Q15125),-0.127
4,EP300 (UniProt Q09472),-0.016
5,EP400 isoform 5 (UniProt Q96L91),0.02
6,ESRRA (UniProt P11474),-0.028
7,DUS2 (UniProt Q9NX74),-0.01
8,GCLM (UniProt P48507),0.001
9,GGT7 (UniProt Q9UJ14),-0.054
10,EMP3 (UniProt P54852),0.029
11,FANCI (UniProt Q9NVI1),-0.003
12,FAM118B (UniProt Q9BPY3),0.048
13,GFPT1 (UniProt Q06210),-0.001
14,FKBP1A (UniProt P62942),-0.04
15,EDARADD (UniProt Q8WWZ3),0.086
16,FIBP (UniProt O43427),-0.038
17,EHD2 (UniProt Q9NZN4),0.02
18,"FADS1, A0A0A0MR51",0.018

row,Target,log2 fold change
1,GALNT2 (UniProt Q10471),-0.014
2,FASTKD5 (UniProt Q7L8L6),0.036
3,FBLL1 (UniProt A6NHQ2),-0.013
4,DTWD1 (UniProt Q8N5C7),0.035
5,GGA2 (UniProt Q9UJY4),-0.024
6,FYB1 isoform 3 (UniProt O15117),-0.007
7,DYRK1A (UniProt Q13627),-0.06
8,DUS3L (UniProt Q96G46),-0.018
9,ERI1 (UniProt Q8IV48),0.015
10,FBXO9 (UniProt Q9UK97),0.044
11,ERBIN isoform 8 (UniProt Q96RT1),0.02
12,ENY2 (UniProt Q9NPA8),-0.021
13,EEF1AKNMT (UniProt Q8N6R0),0.074
14,"EEF1A1, A0A087WVQ9",-0.069
15,ETHE1 (UniProt O95571),0.005
16,FBXO22 (UniProt Q8NEZ5),0.034
17,FASTKD2 (UniProt Q9NYY8),0.028
18,FBXO30 (UniProt Q8TB52),0.045
